From PubChem BioAssay AID720598 (Broad Institute, 2013)
Measured potencies and affinities stand elsewhere. Calls of active or inactive are those of the source.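 The calls were made as follows: active = viability drop at all three exposure times, fitted half-maximal dose at most twice the top valid dose; inconclusive = exposure times disagree in their calls; inactive = inactive at every exposure time.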

Assay: time-course viability loss in HT-29 cells – cell-based, CellTiter-Glo, multiple timepoints, dry powder, HRas target identification project, dose response (AID 720598)
Conditions: HT-29 viability, CellTiter-Glo ATP luminescence, 8-48 h; series mostly up to 35 µM

Structure (SMILES): CCC(=O)N(c1ccc(OC)c(Cl)c1)C(C(=O)NCCc1ccccc1)c1cccs1 (configuration not stated)
- outcome: inactive

Structure (SMILES): Cc1onc(C(=O)N2CCN(C(c3ccncc3)c3ccncc3)CC2)c1[N+](=O)[O-]
- outcome: inactive
